Test results published in PubChem BioAssay (NCATS).
Results filed as inconclusive are left out. A call without a number means that no potency is given here. Active and inactive are the calls of the source. The call rests on the fitted dose curve; in most records, active means well fitted curve in the direction sought with a large enough effect; inconclusive means small, poorly fitted or top-dose-only effect, or another doubt; inactive means no such curve, though single readings can be large; an effect the other way counts as inactive or inconclusive.

Columns and labels:
[1] = molecular target: Aldehyde dehydrogenase, mitochondrial (Homo sapiens) (UniProt P05091); experiment: qHTS for Inhibitors of the Aldehyde Dehydrogenase Family (ALDH2) Primary screen (AID 2061308); further: nearly all actives have a fitted effect of over 55% in size
[2] = molecular target: Retinaldehyde dehydrogenase 3 (Homo sapiens) (UniProt P47895); experiment: qHTS for Inhibitors of the Aldehyde Dehydrogenase Family (ALDH1A3) Primary screen (AID 2061315)

| Compound | Potency [1] | Potency [2] |
| --- | --- | --- |
| CCNc1nc(C#N)nc2c1ncn2-c1cc(F)cc(F)c1 | inactive | inactive |
| COc1ccc(OC)c(C2=Nn3c(nnc3-c3cc(OC)ccc3OC)SC2)c1 | inactive | inactive |
| CCCCCC1CCC(C(=O)Nc2ccc(S(=O)(=O)Nc3nccs3)cc2)CC1 (stereo not given) | inactive | inactive |
| Cc1ccc(OCCn2c(CCNCC3CCCCC3)nc3ccccc32)cc1 | inactive | inactive |
| Cc1ccc(CNc2ncnc3ccc(-c4ccc(C(=O)N(C)C)o4)cc23)o1 | inactive | inactive |
| COc1ccc2cc3cc(C(=O)Nc4ccc(F)cc4)sc3nc2c1 | inactive | inactive |
| Cc1ccc(-c2cc(C(=O)Nc3cccc4ccccc34)c3ccccc3n2)cc1C | inactive | inactive |
| CC(OC(=O)c1ccc(S(C)(=O)=O)c([N+](=O)[O-])c1)C(=O)NC1C2CC3CC(C2)CC1C3 (stereo not given) | inactive | inactive |
| COC(=O)c1ccc(OC(C)=O)c2ncccc12 | inactive | inactive |
| COc1cccc(C2c3c(ncn(-c4cccc(Cl)c4)c3=N)Oc3ccc4ccccc4c32)c1 (stereo not given) | inactive | inactive |
| Cc1cc(C)nc(NC(=S)N2CCN(c3cc(Cl)c(Cl)cc3Cl)CC2)c1 | inactive | inactive |
| O=C(Nc1ccc(-c2nc3ccccc3[nH]2)cc1)c1ccc2sccc2c1 | inactive | inactive |
| O=C(/C=C/c1ccccc1Cl)Nc1cccc([S+](=O)([O-])Nc2ccccc2F)c1 | inactive | inactive |
| O=C(OCC#CCSc1nnc(-c2cccc3ccccc23)o1)c1ccc(C(F)(F)F)cc1 | inactive | inactive |
| CCOc1ccc(CCNC(=O)c2cc3sccc3n2Cc2cccc(C)c2)cc1OCC | inactive | inactive |
